Over roughly 8,300 sequences, “log2 fold change of degron read counts, EGFP-low vs EGFP+ sorted cells (limma voom), compound-induced degradation” has its median near -1.1; the highest 2% begin near 3.2. Only a selection was taken, and the highest values are over-represented in it overall.
T1: CRBN, Q96SW2
T1 chain: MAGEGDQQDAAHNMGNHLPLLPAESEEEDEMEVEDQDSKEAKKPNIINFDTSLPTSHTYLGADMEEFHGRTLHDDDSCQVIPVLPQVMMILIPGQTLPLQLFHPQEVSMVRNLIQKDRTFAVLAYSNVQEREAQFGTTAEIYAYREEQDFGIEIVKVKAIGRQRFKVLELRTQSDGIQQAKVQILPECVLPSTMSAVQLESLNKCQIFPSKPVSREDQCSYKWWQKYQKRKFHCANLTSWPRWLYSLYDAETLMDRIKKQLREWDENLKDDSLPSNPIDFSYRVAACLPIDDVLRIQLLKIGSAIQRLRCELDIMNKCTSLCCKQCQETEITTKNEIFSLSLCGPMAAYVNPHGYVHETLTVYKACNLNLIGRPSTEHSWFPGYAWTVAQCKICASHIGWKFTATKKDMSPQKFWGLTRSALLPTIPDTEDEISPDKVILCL


Molecular target: T1, CRBN, Q96SW2
Experiment: log2 fold change of degron read counts, EGFP-low vs EGFP+ sorted cells (limma voom), compound-induced degradation; higher = more compound-induced degradation of the degron-EGFP fusion; degrons are variants of IKZF1/3 zinc finger 2; compound dose not given here
Details: Jurkat, 18 h
[1] = compound: compound 19 (5-tert-butyl-thalidomide)
[2] = compound: compound 22 (5-morpholino-thalidomide)
[3] = compound: compound 33 (diphenyl IMiD analogue)
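Note: pooled lentiviral library of zinc finger degron-EGFP fusions in mCherry-positive Jurkat cells, FACS-sorted after compound exposure, with degron abundance counted by next-generation sequencing.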

| Sequence | log2 fold change of degron read counts [1] | log2 fold change of degron read counts [2] | log2 fold change of degron read counts [3] | log2 fold change of degron read counts (compound: thalidomide) |
| --- | --- | --- | --- | --- |
| FQCEQCGAWFTQKGNLLRHIKL [46F_47Q_49E_50Q_52G_53A_54W_55F_67L_, Q9UKT9] | -2.85 | -2.85 | -1.86 | -0.183 |
| FRCDICGAHFTQKGNLLRHIKL [46F_47R_49D_50I_52G_53A_54H_55F_67L_, Q9UKT9] | -1.41 | -1.53 | 0.162 | -1.18 |
| FACDVCGACFTQKGNLLRHIKL [46F_47A_49D_50V_52G_53A_54C_55F_67L_, Q9UKT9] | 1.83 | -0.406 | -0.331 | -2.56 |
| FKCNVCGANFTQKGNLLRHIKL [46F_47K_49N_50V_52G_53A_54N_55F_67L_, Q9UKT9] | -2.45 | -2.95 | -3.12 | -2.19 |
| FICNICGAYFTQKGNLLRHIKL [46F_47I_49N_50I_52G_53A_54Y_55F_67L_, Q9UKT9] | -1.5 | 0.102 | 1.22 | 0.967 |
| FLCNVCGALFTQKGNLLRHIKL [46F_47L_49N_50V_52G_53A_54L_55F_67L_, Q9UKT9] | -2.4 | -1.93 | -0.86 | -0.854 |
| FCCEICGHNFTQKGNLLRHIKL [46F_47C_49E_50I_52G_53H_54N_55F_67L_, Q9UKT9] | -3.4 | -2.63 | -3.12 | -2.76 |
| FQCDQCGANFTQKGNLLRHIKL [46F_47Q_49D_50Q_52G_53A_54N_55F_67L_, Q9UKT9] | -2.74 | -1.96 | -2.34 | -0.263 |
| FYCNICGAIFTQKGNLLRHIKL [46F_47Y_49N_50I_52G_53A_54I_55F_67L_, Q9UKT9] | 0.725 | 1.63 | 0.601 | -0.748 |
| FHCNICGAIFTQKGNLLRHIKL [46F_47H_49N_50I_52G_53A_54I_55F_67L_, Q9UKT9] | -0.569 | 0.345 | -0.0029 | -0.75 |
| FQCNICGAIFTQKGNLLRHIKL [46F_47Q_49N_50I_52G_53A_54I_55F_67L_, Q9UKT9] | -0.972 | 2.07 | 2.21 | 3.81 |
| FTCPICGRYFTQKGNLLRHIKL [46F_47T_49P_50I_52G_53R_54Y_55F_67L_, Q9UKT9] | -0.651 | -0.614 | 0.487 | 0.782 |
| LACNQCGFLCTQKGNLLRHIKL [46L_47A_49N_50Q_52G_53F_54L_55C_67L_, Q9UKT9] | -1.52 | -2.34 | -2.08 | -1.99 |
| LCCEICGFKCTQKGNLLRHIKL [46L_47C_49E_50I_52G_53F_54K_55C_67L_, Q9UKT9] | 2 | 1.83 | -0.183 | 2.48 |
| LWCEICGFKCTQKGNLLRHIKL [46L_47W_49E_50I_52G_53F_54K_55C_67L_, Q9UKT9] | 3.29 | 3.25 | 1.64 | 1.24 |
| LECEICGFKCTQKGNLLRHIKL [46L_47E_49E_50I_52G_53F_54K_55C_67L_, Q9UKT9] | -0.0668 | -1.67 | -0.528 | 2.53 |
| LFCEICGFKCTQKGNLLRHIKL [46L_47F_49E_50I_52G_53F_54K_55C_67L_, Q9UKT9] | 3.22 | 3.15 | 0.657 | 1.64 |
| LYCEICGFKCTQKGNLLRHIKL [46L_47Y_49E_50I_52G_53F_54K_55C_67L_, Q9UKT9] | 3.6 | 3.16 | 1.42 | 1.42 |
| LQCEICGFKCTQKGNLLRHIKL [46L_47Q_49E_50I_52G_53F_54K_55C_67L_, Q9UKT9] | 0.755 | 1.87 | 0.3 | 3.27 |
| LLCEICGFKCTQKGNLLRHIKL [46L_47L_49E_50I_52G_53F_54K_55C_67L_, Q9UKT9] | 0.0968 | -1.51 | -0.463 | 1.96 |
| LACEICGFKCTQKGNLLRHIKL [46L_47A_49E_50I_52G_53F_54K_55C_67L_, Q9UKT9] | 3.4 | 1.5 | -1.07 | 0.917 |
| LTCEICGFKCTQKGNLLRHIKL [46L_47T_49E_50I_52G_53F_54K_55C_67L_, Q9UKT9] | 0.899 | 1.56 | -0.216 | 2.39 |
| LDCEICGFKCTQKGNLLRHIKL [46L_47D_49E_50I_52G_53F_54K_55C_67L_, Q9UKT9] | -0.859 | -1.7 | -1.79 | -0.369 |
| LICEICGFKCTQKGNLLRHIKL [46L_47I_49E_50I_52G_53F_54K_55C_67L_, Q9UKT9] | 0.236 | 1.62 | 0.617 | 2.72 |
| LSCEICGFKCTQKGNLLRHIKL [46L_47S_49E_50I_52G_53F_54K_55C_67L_, Q9UKT9] | 2.27 | 1.7 | -0.728 | 1.09 |
| FLCPVCGAHFTQKGNLLRHIKL [46F_47L_49P_50V_52G_53A_54H_55F_67L_, Q9UKT9] | -0.298 | -0.793 | 1.34 | 0.943 |
| LVCEICGFPCTQKGNLLRHIKL [46L_47V_49E_50I_52G_53F_54P_55C_67L_, Q9UKT9] | -1.74 | -0.966 | -1.5 | -0.424 |
| FVCPICGRIFTQKGNLLRHIKL [46F_47V_49P_50I_52G_53R_54I_55F_67L_, Q9UKT9] | -1.17 | -0.629 | 1.04 | 1.32 |
